Hits are enriched below; roughly 3% of the tested compounds scored in any of these assays.
ALOX12 inh: ALOX12 (human) lipoxygenase inhibition. Potency, µM (top dose mostly 108 µM), without a hit: at the top dose activity change, negative = inhibition, usual class: inhibitors. 1.1% of 580,000 active. P18054. purified 12hLO, xylenol orange hydroperoxide absorbance; active means well fitted inhibition curve with a large enough effect; inconclusive means small, poorly fitted or top-dose-only effect, or another doubt; inactive means no such curve, though single readings can be large or run the other way; further: potency means the concentration at half of the fitted maximal effect; on the % scale 0 is the no-effect control and ±100 the full control effect
Target sequence (P18054 whole entry, looked up): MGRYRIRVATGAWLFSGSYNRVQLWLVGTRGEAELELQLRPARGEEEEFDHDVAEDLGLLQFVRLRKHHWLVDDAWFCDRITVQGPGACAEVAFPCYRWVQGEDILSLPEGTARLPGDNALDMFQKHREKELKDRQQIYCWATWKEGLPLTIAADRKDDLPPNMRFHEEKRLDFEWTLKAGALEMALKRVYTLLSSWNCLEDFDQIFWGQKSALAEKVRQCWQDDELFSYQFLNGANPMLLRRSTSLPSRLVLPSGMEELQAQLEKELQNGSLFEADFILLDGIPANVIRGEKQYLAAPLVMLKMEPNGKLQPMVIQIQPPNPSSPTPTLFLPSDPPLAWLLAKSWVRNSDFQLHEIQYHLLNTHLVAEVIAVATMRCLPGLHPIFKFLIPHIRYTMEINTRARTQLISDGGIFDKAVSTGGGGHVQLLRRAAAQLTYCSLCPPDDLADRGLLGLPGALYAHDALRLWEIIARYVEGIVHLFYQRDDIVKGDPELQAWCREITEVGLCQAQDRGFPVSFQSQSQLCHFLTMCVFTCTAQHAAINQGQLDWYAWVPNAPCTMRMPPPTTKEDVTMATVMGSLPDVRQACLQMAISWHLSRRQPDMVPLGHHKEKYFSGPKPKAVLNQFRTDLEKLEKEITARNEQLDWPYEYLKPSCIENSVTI
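Purified human 12hLO (150 nM final) in 25 mM Hepes, 0.01% Triton X-100, pH 7.0 was preincubated 15 min at room temperature with compound. Then 40 uM arachidonic acid was added, 30 min. Hydroperoxide was read by Fe-XO absorbance ratio 573/405 nm.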
BCR signal inh: inhibitors of chronic active B-cell receptor signaling; ABC-DLBCL IkBa-CBG/CBR reporter, luminescence ratio, 4 h; 0.05% of 340,000 active; Potency, µM (titrated, usually from 46.1 µM), without a hit: top-dose activity change, negative = inhibition, usual class: inhibitors; active means well fitted inhibition curve with a large enough effect in the signal ratio, with a control signal flat, not every such curve was filed as active; inconclusive means small, poorly fitted or top-dose-only effect, or effect the other way, or a change in a side signal; the % refers to the signal ratio;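 further: potency means the concentration at half of the fitted maximal effect; plate controls were basal doxycycline-induced cells for no effect and cells given 10 µM MG132 for full effect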
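TMD8 human ABC-DLBCL cells with doxycycline-inducible IκBα–green luciferase fusion and unfused red luciferase, in 0.5% FBS medium; compounds up to 46 uM, 4 h at 37C. Green/red luminescence ratio, filter-overlap corrected, fitted to concentration-response curves.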
ClpP mod: qHTS Assay for Activators of ClpP; ATP-dependent Clp protease proteolytic subunit (Bacillus subtilis (strain 168)), P80244; purified B. subtilis ClpP, FRET peptide cleavage, 20 min; Potency, µM (titrated, usually from 57.5 µM), for inactives: at the highest dose activity change, negative = active; 1.9% of 340,000 active; active means well fitted falling curve with a large enough effect; inconclusive means small, poorly fitted or top-dose-only effect; inactive means no such curve, though single readings can be large or run the other way; further: potency means the concentration at half of the fitted maximal effect; the source files actives as falling curves though it sought activators and does not explain the sign; nearly all actives have a fitted effect of over 65% in size
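Purified B. subtilis ClpP, 10 microg/mL final in Tris/HCl pH8 with KCl, BSA, glycerol and Tween-20, cleaved an Abz/nitrotyrosine-quenched decapeptide. Fluorescence (ex 320, em 430) was read at 0 and 20 min at room temperature. Delta was normalized to 5.8 microM ADEP and DMSO/no-enzyme controls.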
KCNH2 WT inh: blocks the wildtype human KCNH2 potassium channel; Q12809; activity change, % at 1.84 µM; 0.37% of 340,000 active; U2OS, BacMam KCNH2, thallium flux FluxOr; stronger effect = lower value;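 active means maximum activity change below -70%; inconclusive means maximum activity change between -70% and -50%; inactive means maximum activity change above -50%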; further: on the % scale 0 is the no-effect control and ±100 the full control effect
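U2OS cells transduced with wild-type KCNH2 virus are loaded with FluxOr dye for 45 min, and thallium flux is measured in kinetic reads before and after stimulation buffer. Rate constants are normalized to DMSO controls.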
KCNH2 3.1 block: blocks the human KCNH2 3.1 channel isoform; U2OS KCNH2 3.1, thallium flux FluxOr; stronger effect = lower value; activity change, % (tested at about 1.8 µM); 0.95% of 340,000 active;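 active means maximum activity change below -70%; inconclusive means maximum activity change from -70% to -50%; inactive means maximum activity change above -50%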;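 further: thallium influx rate constant from kinetic fluorescence after stimulation buffer; on the % scale 0 is the no-effect control and ±100 the full control effect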
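Thallium flux via FluxOr fluorescence (Red40 quencher, 45 min loading) in U2OS cells virally expressing the KCNH2 3.1 isoform (1.77 x 10^8 /mL virus, overnight at 37 C). Rate constants from 2-min kinetic reads post-stimulation, normalised to positive and negative controls.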
LDHA inh: inhibitors of human lactate dehydrogenase A; purified LDHA, NADH/diaphorase-resazurin fluorescence; stronger effect = lower value; P00338; activity change, % (values are at about 110 or 230 µM); 0.15% of 480,000 active; in the data active means activity change below about -30%; inconclusive means mostly about -25% to -30%;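 further: plate controls were DMSO wells for no effect and wells without enzyme for full effect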
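Human LDH5 at 2 nM final in Tris HCl pH 7.4 with 0.06 mM NADH and 0.2 mM pyruvate, reacted 5 minutes at room temperature. Remaining NADH coupled via diaphorase/resazurin; resorufin fluorescence read at 0 and 20 minutes, normalized to enzyme-free and DMSO wells.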
Numbers without * were called inactive; u = inconclusive; x = not tested or not shown; ! = not confirmed by another sample.

SMILES	ALOX12 inh	BCR signal inh	ClpP mod	KCNH2 WT inh	KCNH2 3.1 block	LDHA inh
CCCCOc1ncnc2c1[nH]c1ccc(F)cc12	24.8%	9.5%	15.8µM*	-6.1	-13.3	-11.1
O=C1C=C(c2ccccc2)CC(c2cccs2)C1n1cnc([N+](=O)[O-])c1 (stereo not given)	u	3.4%	0.6%	2.3	x	8.1
CCOC(=O)c1cc(CC)sc1/N=C/C1C(=O)CC(C)(C)CC1=O	2.5%	0.3%	6.1%	-24.5	-74.9*	1.5
CCOc1ccccc1NC(=O)N1CCC([C@@H]2[C@H](OC)C(=O)N2C(C)C)CC1	1.5%	x	x	x	x	x
CCOc1ccc(N(Cc2cc3cc(OC)ccc3[nH]c2=O)C(C)=O)cc1	u	x	x	x	x	-4.7
c1nc2sc3c(c2c2nnnn12)CCC3	u	-2.0%	14.1µM*	24.0	5.9	-1.8
O=c1ccc(/C=C/c2ccccc2)nn1Cc1ccccc1	0.0%	3.0%	28.2µM*	16.4	x	3.4
CN(C(=S)NC(=O)c1ccc(F)cc1)C1CCCCC1	485.9%	u	-1.6%	-2.5	-0.6	-7.4
COc1cccc(C2CCCN2Cc2cc(=O)oc3cc(OC)ccc23)c1 (stereo not given)	44.7µM*	x	x	x	x	8.1
COc1ccc(C2CC(=O)Nc3nc(N)sc32)cc1OCc1ccccc1Cl (stereo not given)	1.12µM*	x	x	x	x	69.3
OCC1(Cc2ccccc2)CCCN(Cc2ccc(-c3ccco3)cc2)C1 (stereo not given)	-20.7%	2.2%	-28.4%	-3.6	-26.5	-0.8
Cc1cccc(NC(=O)CCc2nc3sc4c(c3c(=O)[nH]2)CCCC4)n1	u	5.2%	-18.7%	-2.0	16.5	1.9
COC(=O)c1ccc(NN=Nc2ccc(C)cc2)cc1	17.8µM*	-0.2%	-1.1%	-7.7	8.2	25.1
Cc1cccc(NC(=O)c2ccoc2C)n1	0.0%	u	28.2µM*	-1.9	1.4	-9.5
CCCC(C)NC(=O)c1ccccc1C (stereo not given)	13.2%	x	x	x	x	-0.1
Cc1ccc(N(C(C)C(=O)NCc2ccncc2)S(C)(=O)=O)cc1 (stereo not given)	0.2%	x	x	x	x	0.6
CN1CCN(c2nc(-c3cccnc3)nc3ccccc23)CC1	1.8%	-7.2%	25.1µM*	1.8	3.1	-4.8
COc1cc(CNCc2c[nH]c3ccccc23)cc(OC)c1	u	u	0.5%	-5.5	14.4	-14.4
CNS(=O)(=O)c1ccc(NC(=O)CCc2c(C)nc3c4ccccc4nn3c2C)cc1	u	x	x	x	x	0.2
O=C(O)c1cccc2cccc(-c3c4ccc(=O)c(O)c-4oc4c(O)c(O)ccc34)c12	6.31µM*	x	-29.3%	1.2	-13.4	9.3
Cc1ccc(SC[C@H](CC(C)C)N2CCN(CCc3ccccc3)CCC2=O)cc1	-11.3%	u	1.2%	x	x	0.8
Cc1ccc(C2C=C(c3ccc(Cl)cc3)Nc3nc(NC(=O)c4ccco4)nn32)cc1 (stereo not given)	22.4µM*	x	3.9%	x	x	-0.7
CCC(C)Sc1cccc(-c2nc3ccc(Cl)cn3c2NCc2ccccc2)c1 (stereo not given)	x	19.1%	25.1µM*	-3.1	-45.7	-3.3
COc1ccc(C2C(C#N)=C(N)Oc3cc4c(cc32)OCO4)cc1 (stereo not given)	12.6µM*	6.1%	-5.0%	3.5	-15.7	6.3
COc1ccc(N(CC(=O)Nc2ccc(F)c(F)c2)S(=O)(=O)c2c(C)nn(C)c2C)cc1	-20.9%	x	x	x	x	-6.0
SMILES	ALOX12 inh	BCR signal inh	ClpP mod	KCNH2 WT inh	KCNH2 3.1 block	LDHA inh
COc1ccccc1CNC(=O)CSc1ccc(-c2sc(-c3ccccc3)nc2C)nn1	-4.6%	x	28.2µM*	x	x	-7.4
CN1CCCN(Cc2ccccc2C(F)(F)F)CC1	u	0.9%	-3.7%	5.9	10.3	-33.9*
Cc1ccc(Cc2c(-c3ccco3)nc3c4ccccc4ccn23)cc1	5.01µM*	x	5.5%	x	x	-2.6
C/C(=N\NC(=O)c1ccc(C)cc1C)c1ccc2c(c1)Nc1ccccc1S2	-20.4%	u	5.6%	-11.7	-8.6	1.3
CCOc1ccc(NS(=O)(=O)c2ccc(C(=O)N3CC(C)OC(C)C3)cc2)cc1 (stereo not given)	7.9%	-3.2%	0.8%	30.0	1.1	2.3
CCOC(=O)c1sc(NC(C)CC)nc1C(F)(F)F (stereo not given)	31.9%	x	x	x	x	-8.2
Fc1ccc(-n2cc(CNCCc3ccccn3)c(-c3ccccc3Cl)n2)cc1	1.4%	u	1.8%	-47.4	-114.9*	1.9
Cc1nn(C)c(C(=O)N/N=C/c2ccncc2)c1Cl	-0.3%	-6.4%	0.7%	5.9	8.0	-5.9
Cc1ccc(CN2CCN(Cc3cccc(-n4cccn4)c3)CC2CCO)cc1 (stereo not given)	-24.3%	-3.7%	x	-26.4	-86.6*	-5.0
O=C(COc1cccc(Br)c1)N/N=C1\CCCc2ccccc21	39.7%	u	x	-19.3	15.4	-5.4
Cc1ccc(CNC(=O)C(c2ccccc2)c2ccccc2)cc1	4.0%	9.1%	x	0.7	-14.7	-7.2
COc1cc(-c2c(NC(=O)c3ccccc3F)oc3c(C)cccc3c2=O)cc(OC)c1OC	-15.8%	x	x	x	x	-0.3
N#Cc1c(/N=C/c2ccccc2)oc(-c2ccccc2)c1-c1ccccc1	u	u	35.5µM*	23.0	-0.2	-3.3
CN(C)c1oc(-c2ccccc2)nc1C#N	-5.2%	-4.0%	u	-3.1	1.3	0.5
CCOc1ccc2[nH]c3c(NCCO)ncnc3c2c1	108.0%	10.8%	3.7%	-11.0	2.2	-1.4
CN(Cc1ccc(C(=O)NCC(F)(F)F)cc1)C(=O)c1cc(F)cc(F)c1	4.4%	x	x	x	x	-5.2
CCCCOc1ccc(S(=O)(=O)NNC(=O)c2cc3ccccc3o2)cc1	u	0.0%	-1.7%	-3.0	-2.0	2.6
CCn1ncc(C(=O)Nc2ccccc2C)c1C	12.0%	1.8%	-12.4%	19.4	-94.5*	-5.1
COc1ccc(C(CCNCc2ccc(F)cc2)c2ccc(F)cc2)cc1 (stereo not given)	u	4.3%	-3.1%	u	-6.5	1.3
O=C1C=C(c2ccccc2)C[C@H](c2cccs2)[C@H]1n1nnc([N+](=O)[O-])n1	50.1µM*	u	-1.8%	35.5	-2.1	16.0
O=C(COc1ncnc2c(Cl)cc(Cl)cc12)Nc1ccc(F)cc1	5.5%	x	x	x	x	-5.1
O=C(O)CCN1CCCCC1	u	x	x	x	x	6.7
CCCC(=O)N1CC(=O)Nc2ccc(Cl)cc2C1c1ccccc1 (stereo not given)	-3.4%	x	-2.0%	x	x	-7.4
CC=Cc1cc2c(c(=O)o1)C(=O)C(O)C(C)O2 (stereo not given)	-3.1%	x	12.6µM*	3.2	-11.4	-1.2
CCCc1c(O)nc(SCC(=O)O)[nH]c1=O	0.0%	-9.7%	1.7%	x	-32.4	-0.6
O=C(NC(=S)NCC1CCCO1)c1ccc(Cl)cc1 (stereo not given)	39.8µM*	6.5%	-4.8%	-7.5	0.0	-9.2

Screening results from PubChem.
